This is an account of results in PubChem BioAssay (Tox21).

Molecules are shown by their SMILES. Inconclusive results are not listed. Entries that show only a call come without a potency. Active and inactive are the calls of the source. The call rests on the fitted dose curve; in most records, active means well fitted inhibition curve with a large enough effect in the repeat runs; inconclusive means weak or mixed curves; inactive means no such curve, though single readings can be large or run the other way.
Potency means the concentration at half of the fitted maximal effect.

The target of this assay is Cytochrome P450 2C9 (Homo sapiens) (UniProt P11712). Description: Cytochrome P450 Family 2 Subfamily C Member 9 (CYP2C9) small molecule antagonists: luciferase reporter qHTS assay (AID 1671198). Further: nearly all actives have a fitted effect of over 50% in size. To be noted: P450-Glo CYP2C9 enzyme assay, luciferin luminescence; series mostly up to 115 µM. An outline of the steps: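 P450-Glo proluciferin substrate with CYP2C9 enzyme; 10 min RT preincubation, then NADPH regeneration 1 h at 37C; luciferin detection reagent 20 min RT, luminescence in relative luminescence units.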
Cytochrome P450 2C9 (Homo sapiens), sequence (P11712 whole entry, looked up): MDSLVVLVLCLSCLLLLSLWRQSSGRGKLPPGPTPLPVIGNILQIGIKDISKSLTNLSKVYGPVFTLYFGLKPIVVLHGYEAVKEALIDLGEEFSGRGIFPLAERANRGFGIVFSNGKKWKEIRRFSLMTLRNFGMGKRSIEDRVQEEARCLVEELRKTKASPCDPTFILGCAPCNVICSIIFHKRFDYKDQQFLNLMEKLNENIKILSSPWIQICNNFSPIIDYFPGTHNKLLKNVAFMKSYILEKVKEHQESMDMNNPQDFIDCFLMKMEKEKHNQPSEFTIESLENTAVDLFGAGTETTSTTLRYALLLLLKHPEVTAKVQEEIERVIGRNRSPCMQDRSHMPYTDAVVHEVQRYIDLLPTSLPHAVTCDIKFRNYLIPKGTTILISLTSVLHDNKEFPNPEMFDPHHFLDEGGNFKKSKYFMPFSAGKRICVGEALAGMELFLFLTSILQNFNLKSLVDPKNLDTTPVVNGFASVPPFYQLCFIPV
Take `CN(C)CCN(Cc1ccccc1)c1ccccn1`: the Potency result was “inactive”.

For the compound `COc1ccc(C)cc1[N+](=O)[O-]`, the Potency entry was “inactive”.

For the compound `CCN(CC)CCOC(=O)C(Cc1cccc2ccccc12)CC1CCCO1` (centres undefined), the Potency entry is “inactive”. On to `O=C(O)c1nc(Cl)c(Cl)c(Cl)c1Cl`, for which the Potency was 39.9 µM (active).

`C=CC(=O)OCCOCCOC(=O)C=C`: the Potency result is “inactive”. Regarding `CC(C)(O)c1ccc(CNC(=O)c2cccnc2Oc2ccc(F)cc2)cc1`, the Potency is 22.4 µM (active). As to `CCc1c(C(=O)NN2CCCCC2)nn(-c2ccc(Cl)cc2Cl)c1-c1ccc(Br)cc1`, the Potency was 8.94 µM (active). `CNCCCCOc1ccccc1Cc1ccccc1`: the Potency result is “inactive”. For the compound `C#C[C@]1(O)CC[C@H]2[C@@H]3CCc4cc(OC5CCCC5)ccc4[C@H]3CC[C@@]21C`, the Potency was 19.5 µM (active). With `O=C(O)C1(C(=O)Nc2ccc(Cl)cc2Cl)CC1` the figure was 15.9 µM (active); with `CCCn1cnc2c1c(=O)n(CCCCC(C)=O)c(=O)n2C`, “inactive”; with `Cc1oc(-c2ccccc2)nc1CCOc1cccc2c1ccn2CCC(=O)O`, 22.4 µM (active). Regarding `C=C(C)C(=O)OCC`, the Potency entry is “inactive”. Then `CCCCCCCC/C=C\CCCCCCCC(=O)OCC`, with 71 µM (active); and `Cc1cc(C(=O)O)ccc1[N+](=O)[O-]`, with “inactive”; and `C[C@H]1C[C@H]2[C@@H]3CCC4=CC(=O)C=C[C@]4(C)[C@@]3(Cl)[C@@H](O)C[C@]2(C)[C@@]1(O)C(=O)CO`, with 17.4 µM (active). With `O=S(c1cc(Cl)cc(Cl)c1O)c1cc(Cl)cc(Cl)c1O` the figure was 17.4 µM (active); with `Nc1cc(C(=O)O)c(O)c(S(=O)(=O)O)c1`, “inactive”; with `C=C(C)C(=O)OCCO`, “inactive”.
